# Measurements published in PubChem BioAssay (NCATS).
# “And” between values parts separate entries of the source, which are not always exact repeats. Equal entries are not always repeated. Inconclusive results are not listed. The source made the active and inactive calls. Calls come from the whole dose curve; as a rule, active = well fitted curve in the direction sought with a large enough effect; inconclusive = small, poorly fitted or top-dose-only effect, or another doubt; inactive = no such curve, though single readings can be large; an effect the other way counts as inactive or inconclusive.
# What was measured:
# [1] = qHTS assay for measurement of the activity of small molecule inhibitors on Zika virus induced Caspase-3 activity in human iPSC derived neural progenitor cells (hNPCs) (AID 1224857); note: nearly all actives have a fitted effect of over 65% in size
# Summary of the method: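 Cells were plated at 350 per well and grown 16 to 20 hours. Compound pretreatment lasted one hour, after which ZIKV (2 FFU/cell) was added for 6 hours. Percent inhibition was normalized between uninfected and infected controls.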
# [2] = qHTS assay for measurement of the activity of small molecule inhibitors on Zika virus induced Caspase-3 activity in human astrocytoma cells (AID 1224859)
# Summary of the method: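 Percent inhibition of virus-induced caspase-3/7 signal is calculated against uninfected and ZIKV-infected control cells. Cells are SNB-19, infected at 2 FFU/cell for 6 h after 1 h compound exposure.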
# [3] = qHTS Screen of the MIPE 4.0 Collection Against Ewings Sarcoma (RDES) (AID 1259252); note: nearly all actives have a fitted effect of over 35% in size; note: potency is the fitted concentration of half-maximal effect
# Summary of the method: (§1)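 Here, cells in 5% FBS RPMI were exposed for two days (48 h) to compound dilutions added four hours after plating. ATP-based CellTiter-Glo luminescence measured viability, normalized to vehicle and no-cell blanks.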
# [4] = qHTS Screen of the MIPE 4.0 Collection Against Ewings Sarcoma (TC71) (AID 1259253); note: nearly all actives have a fitted effect of over 40% in size; note: potency is the fitted concentration of half-maximal effect
# Summary of the method: as §1
# [5] = qHTS Screen of the MIPE 4.0 Collection Against Ewings Sarcoma (EW8) (AID 1259255); note: nearly all actives have a fitted effect of over 35% in size; note: potency is the fitted concentration of half-maximal effect
# Summary of the method: as §1
# [6] = qHTS Screen of the MIPE 4.0 Collection Against Ewings Sarcoma (TC32) (AID 1259256); note: nearly all actives have a fitted effect of over 45% in size; note: potency is the fitted concentration of half-maximal effect
# Summary of the method: as §1
# [7] = Identifying Small Molecule Inhibitors of Pancreatic Cancer Stem Cells (SN12C, Adherent) (AID 1259358);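 note: cell survival measured after 48 h of compound exposure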; note: potency is the fitted concentration of half-maximal effect
# Summary of the method: (§2)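 Luminescent ATP readout (CellTiter-Glo) quantifies surviving cells after a 48 h drug incubation. Normalization uses DMSO wells as no inhibition and media-only wells as full inhibition; bortezomib served as positive control.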
# [8] = Identifying Small Molecule Inhibitors of Pancreatic Cancer Stem Cells (SN12C, Spheroid) (AID 1259360); conditions: Potency: SN12C spheroid viability; note: potency is the fitted concentration of half-maximal effect
# Summary of the method: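 Monolayer and spheroid cultures are compared. Spheroids form over 14 days in stem cell medium on hydrogel-coated low-attachment plates, then are exposed to compound for 48 h before CellTiter-Glo luminescence.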
# [9] = P-glycoprotein substrates identified in KB-8-5-11 adenocarcinoma cell line, qHTS therapeutic library screen (AID 1346987); note: nearly all actives have a fitted effect of over 65% in size; note: potency is the fitted concentration of half-maximal effect
# Summary of the method: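 Steps: plate 500 KB-8-5-11 cells/well in DMEM + 10% FCS (colchicine removed); pin compounds in dose-response; incubate 72 h, 37 degree C, 5% CO2; add CellTiter-Glo, 5 min; read luminescence.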
# [10] = Identifying Small Molecule Inhibitors of Pancreatic Cancer Stem Cells (A278, Adherent) (AID 1259361); note: nearly all actives have a fitted effect of over 35% in size
# Summary of the method: as §2
# [11] = NS1 protein of Zika virus - qHTS assay to identify small molecule inhibitors in human HEK 293 cells (AID 1347053); note: nearly all actives have a fitted effect of over 55% in size; note: potency is the fitted concentration of half-maximal effect
# Summary of the method: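 HEK 293; 20 h pre-culture, 37 C/5% CO2; cpd 1 h pre-infection; ZIKV MR766, MOI = 0.5, 24 h, 37 C; TR-FRET NS1 readout (two anti-NS1 Abs); norm. to no-virus vs infected.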
# [12] = P-glycoprotein substrates identified in KB-3-1 adenocarcinoma cell line, qHTS therapeutic library screen (AID 1346986); note: nearly all actives have a fitted effect of over 60% in size;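 note: potency is the fitted concentration of half-maximal effect; potency is for cytotoxicity meaning loss of cell viability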
# Summary of the method: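 Resistance attributable to P-gp was assessed by comparing AC50 in KB-8-5-11 with parental KB-3-1 and by tariquidar reversal. Cells were exposed 72 h and viability read by CellTiter-Glo.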
# [13] = Identifying Small Molecule Inhibitors of Pancreatic Cancer Stem Cells (Panc1, Spheroid) (AID 1259359);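 note: potency is the fitted concentration of half-maximal effect; compound exposure lasted 48 h before reading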
# Summary of the method: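 Cytotoxicity read by CellTiter-Glo luminescence after 48 h compound exposure at 37C; percent activity scaled between DMSO-treated cells and cell-free wells. Spheroid formats used cells pre-formed 14 days in stem cell media on hydrogel.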
SMILES,Potency [1],Potency [2],Potency [3],Potency [4],Potency [5],Potency [6],Potency [7],Potency [8],Potency [9],IC50 (viability decrease) [10],Potency [11],Potency [12],Potency [13]
CC(C)=CCCC(C)=CCCC(C)=CCSc1ccccc1C(=O)O,inactive,inactive,2350 nM (active),2350 nM (active),2640 nM (active),1870 nM (active),inactive,inactive,1.32 µM (active),–,–,–,–
Cc1cn(-c2cc(NC(=O)c3ccc(C)c(Nc4nccc(-c5cccnc5)n4)c3)cc(C(F)(F)F)c2)cn1,inactive,inactive,inactive,inactive,inactive,inactive,inactive,inactive,–,–,–,–,–
COc1ccc(OC)c(-c2nnc3ccc(-c4ccc(OC)c(O[C@@H]5CCOC5)c4)nn23)c1,inactive,inactive,16600 nM (active),16600 nM (active),11800 nM (active),16600 nM (active),20900 nM (active),18700 nM (active),4.61 µM (active),5900 nM (active),9350 nM (active),–,–
COc1ccc(CC2SC(=O)NC2=O)cc1C(=O)NCc1ccc(C(F)(F)F)cc1 (stereo unspecified),inactive,inactive,inactive,inactive,inactive,inactive,inactive,inactive,inactive,inactive,inactive,–,–
CC(C)(C)OC(=O)Nc1ccc(-c2cc(C(=O)NCCCCCCC(=O)NO)no2)cc1,inactive,inactive,2090 nM (active),2960 nM (active),1320 nM (active),1660 nM (active),26400 nM (active),16600 nM (active),8.33 µM (active),2350 nM (active),26400 nM (active),–,–
O=C(NCCS(=O)(=O)c1ccc(C(F)(F)F)cn1)c1ccc(Cl)cc1,inactive,inactive,inactive,inactive,inactive,inactive,inactive,inactive,–,inactive,inactive,inactive,–
Nc1ccccc1NC(=O)c1ccc(CNC(=O)OCc2cccnc2)cc1,inactive,inactive,9350 nM (active),2350 nM (active),2350 nM (active),1660 nM (active),inactive,inactive,11.8 µM (active) and 9.2 µM (active),inactive,inactive,–,–
COc1ccc(C=Cc2cc(OC)c(OC)c(OC)c2)cc1O,inactive,inactive,inactive,inactive,inactive,inactive,2.6 nM (active),2090 nM (active),0.001 µM (active),1.7 nM (active),inactive,–,–
C#Cc1cccc(Nc2ncnc3cc(OC)c(OCCCCCCC(=O)NO)cc23)c1,inactive,inactive,20.9 nM (active),74.3 nM (active),59 nM (active),37.2 nM (active),14800 nM (active),–,10.5 µM (active) and 14.6 µM (active),1180 nM (active),inactive,–,–
COC(=O)c1ccc2c(C(=Nc3ccc(N(C)C(=O)CN4CCN(C)CC4)cc3)c3ccccc3)c(O)[nH]c2c1,inactive,inactive,148 nM (active),743 nM (active),3320 nM (active),1480 nM (active),18700 nM (active),18700 nM (active),–,4690 nM (active),inactive,–,13200 nM (active)
Cn1cc(-c2[nH]c3cc(NC(=O)[C@H](N)C4CCCCC4)cc4c3c2C=NNC4=O)cn1,inactive,inactive,833 nM (active),590 nM (active),372 nM (active),372 nM (active),14800 nM (active),4180 nM (active),inactive,2640 nM (active),332 nM (active),–,–
COc1cc2ncnc(Nc3ccc(F)c(Cl)c3)c2cc1NC(=O)C=CCN1CCCCC1,inactive,inactive,16600 nM (active),2090 nM (active),4690 nM (active),2960 nM (active),20900 nM (active),29600 nM (active),inactive,16600 nM (active),–,inactive,23500 nM (active)
Cc1cc(Nc2cc(N3CCN(C)CC3)nc(Sc3ccc(NC(=O)C4CC4)cc3)n2)n[nH]1,inactive,inactive,3720 nM (active),6620 nM (active),296 nM (active),1180 nM (active),20900 nM (active),inactive,–,–,9350 nM (active),231 nM (active),–
Cn1c(=O)n(-c2ccc(C(C)(C)C#N)cc2)c2c3cc(-c4cnc5ccccc5c4)ccc3ncc21,inactive,inactive,46.9 nM (active),59 nM (active),29.6 nM (active),33.2 nM (active),74.3 nM (active),148 nM (active),366 nM (active) and 18.7 nM (active),–,–,–,–
